Assay outcomes deposited in PubChem by National Center for Advancing Translational Sciences (NCATS).
Most compounds without a hit are left out; they make up all but 12% or so of the library.
Pf growth 48h: Primary qHTS for delayed death inhibitors of the malarial parasite plastid, 48 hour incubation. P. falciparum luciferase growth in erythrocytes, 48 h. Potency, µM (titrated, usually from 28.7 µM), most hits filed as inhibitors. 5.9% of 310,000 active
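Luciferase-expressing P. falciparum in infected erythrocytes (2% hematocrit, 0.1% parasitemia final) in RPMI 1640/0.5% Albumax were exposed to compound for 48 hours at 37 C, 5% CO2; growth read as luminescence.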
Sm TGR block: qHTS Assay for the Inhibitors of Schistosoma Mansoni Peroxiredoxins; Schistosoma mansoni thioredoxin glutathione reductase (TGR), Q962Y6; purified TGR, DTNB reduction, TNB absorbance 405 nm; Potency, µM (series often up to 114 µM), actives largely listed as inhibitors; 3% of 360,000 active; also: nearly all actives have a fitted effect of over 60% in size
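Kinetic colorimetric format: TGR-catalysed, NADPH-driven DTNB reduction monitored via TNB absorbance. Enzyme dispensed at 20 nM; compound exposure 15 min at room temperature before reaction start.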
SARS PLP yeast: qHTS of Yeast-based Assay for SARS-CoV PLP; S. cerevisiae expressing SARS-CoV PLpro, growth rescue; Potency, µM (doses to about 32.9 µM), usual class: activators; 0.19% of 330,000 active; AID 485353, 2010; calls by dose curve; also: nearly all actives have a fitted effect of over 55% in size
Pf growth 96h: Primary qHTS for delayed death inhibitors of the malarial parasite plastid, 96 hour incubation. P. falciparum luciferase reporter growth, 96 h. Potency, µM (series often up to 28.7 µM), most hits filed as inhibitors. 6.9% of 320,000 active. AID 504834, 2011
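Parasite growth measured via integrated firefly luciferase reporter in P. falciparum. Infected erythrocytes at 2% hematocrit, 0.05% parasitemia final were treated 96 hours at 37 C under 5% CO2, and luminescence was read.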
A number is an active result; 0 = inactive; ? = inconclusive; - = no result shown; [ ] = dose if it differs, or a comment. Unless noted, calls follow the shape of the dose curve; as a rule, active = well fitted curve in the direction sought with a large enough effect; inconclusive = small, poorly fitted or top-dose-only effect, or another doubt; inactive = no such curve, though single readings can be large; an effect the other way counts as inactive or inconclusive.

SMILES	Pf growth 48h	Sm TGR block	SARS PLP yeast	Pf growth 96h
COc1cc(C(=O)NC2CCCc3ccccc32)ccc1OCC(=O)Nc1ccc(F)cc1 (stereo unspecified)	?	0	0	13.1µM
Cc1cccc(-c2noc(CSc3nc(-c4ccc(F)cc4)cc(=O)[nH]3)n2)c1	-	0	-	-
COc1cccc2c1cc1c(=O)n(CC(=O)NC3CC3)nc(C)n12	-	0	-	-
CN(C)S(=O)(=O)c1cccc(-c2csc(N/N=C/c3ccco3)n2)c1	?	?	0	0
CCOc1cccc(C2C(C(=O)c3ccco3)=C(O)C(=O)N2Cc2ccncc2)c1 (stereo unspecified)	0	?	0	2.62µM
Cn1cc(CN2CCN(CCc3ccccc3)C(CCO)C2)cn1 (stereo unspecified)	0	0	0	0
CC(Oc1cccc(Cl)c1)C(=O)Nc1cc(S(=O)(=O)N2CCOCC2)ccc1N1CCCC1 (stereo unspecified)	0	0	0	0
COc1ccc(-c2oc3ccccc3c2C#CC(C)(C)O)cc1	?	?	0	1.9µM
C[C@H](NC(=O)c1nc[nH]c1C(=O)N[C@@H](Cc1ccccc1)C(=O)OC(C)(C)C)c1ccccc1	3.29µM	0	0	?
Cc1cc(C)nc(SCCn2c(N(C)Cc3ccccc3)nc3c2c(=O)n(C)c(=O)n3C)n1	7.38µM	0	0	?
COc1ccc(NC(=O)c2cc3n(n2)C(C(F)(F)F)CC(c2ccc4c(c2)OCO4)N3)cc1OC (stereo unspecified)	0	0	0	3.29µM
CCOc1ccccc1NC(=O)CSc1cn(CC(=O)N2CCCCCC2)c2ccccc12	-	0	-	-
O=C(CC1Sc2ccccc2NC1=O)OCc1cc(=O)oc2cc(O)ccc12 (stereo unspecified)	0	0	0	4.7µM
Cc1ccc(Cn2ncc3c(N4CCN(Cc5ccc(Cl)cc5)CC4)ncnc32)cc1	?	?	0	0
CCCCN(C(=O)c1ccc(-c2ccc(Cl)cc2)o1)c1c(N)n(CCC)c(=O)[nH]c1=O	?	?	0[6.58 µM]	0
CC(=O)c1cnc(Nc2nc(C)c3cc(C)c(C)cc3n2)nc1C	0	0	0	13.1µM
Cc1ccc(CSC2=Nc3ccccc3C3=NC(CC(=O)NCc4cccs4)C(=O)N23)cc1 (stereo unspecified)	-	0	-	-
Cc1cc2cc(C(c3nnnn3Cc3ccco3)N3CCCCC3)c(=O)[nH]c2cc1C (stereo unspecified)	0	40µM	0	-
COc1cccc(-c2nn(C)c3sc(C(=O)NCCCN(C)Cc4ccccc4)cc23)c1	2.1µM	0	0	0
CC(=O)N1CCOc2ccc(S(=O)(=O)N3CCC(C(=O)Nc4ccc(F)cc4)CC3)cc21	?	0	?	15µM
O=C(NCCCN1CCOCC1)c1cc(-c2ccc(F)cc2)on1	0	0	0	0
C/C(=N\Nc1cccc(Cl)c1)c1ccc(-n2ccnc2)cc1	?	0	0	12µM
Cc1cc(C)nc(SCc2nc3ncccn3c2Br)n1	8.3µM	0	0	4.1µM
CC1=CC(C)(C)N(C(=O)CSc2nnc(-c3ccc(C)cc3)o2)c2ccc(C)cc21	-	0	0	9.3µM
CN1C(=O)[C@@H]2[C@H](C1=O)[C@@H]1C(=O)Nc3ccccc3C(=O)N1[C@@H]2c1cccc(Br)c1	0	0	0	0
SMILES	Pf growth 48h	Sm TGR block	SARS PLP yeast	Pf growth 96h
CCC(=O)Nc1cc(C(=O)OC(C(=O)c2ccc(C)c(C)c2)c2ccccc2)ccc1C (stereo unspecified)	11.7µM	0	0	1.65µM
COc1ccc(-c2noc(CSCC(=O)Nc3cccc(C(F)(F)F)c3)n2)cc1OC	-	0	-	-
O=C(CCC(=O)c1ccc(F)cc1)NCC1(N2CCCCC2)CCCCC1	?	0	0	?
O=C(O)C[C@@H]1C(=O)O[C@@H]2C(COC(=O)c3cc(O)c(O)c(O)c3)O[C@@H](OC(=O)c3cc(O)c(O)c(O)c3)[C@@H](OC(=O)c3cc(O)c(O)c4c3[C@H]1[C@H](O)C(=O)O4)[C@H]2OC(=O)c1cc(O)c(O)c(O)c1 (stereo partly specified)	3.3µM	16µM	1.4µM	2.9µM
Cc1ccc(Sc2cc(NCCCO)c([N+](=O)[O-])c3nonc23)cc1	?	3.55µM	0	?
CCOC(=O)c1sc(NC(=O)CSc2nnc(C)s2)c(C(=O)OCC)c1C	9.28µM	0	0	?
Cc1cccc(NC(=S)NC(=O)c2ccc(Br)o2)c1C	0	?	0	0
CCCCCn1c(CN2CCN(Cc3ccccc3)CC2)nc2c1c(=O)n(C)c(=O)n2C	8.3µM	0	0	?
CC1(C)CCCN(Cc2c(O)ccc3c(=O)c(-c4nc5ccccc5s4)c(N)oc23)C1	?	0	0	?
O=[N+]([O-])C1=CC=C2C(=NC3(CCCCC3)N2O)C1=NCCc1ccccc1	0	44.7µM	0	?
COc1ccccc1N(C)S(=O)(=O)c1ccc(C(=O)NNC(=O)c2ccccc2O)cc1	?	0	0	?
CCCC(C(=O)NC1CCCC1)N(Cc1ccc(F)cc1)C(=O)c1snc(C(N)=O)c1N (stereo unspecified)	?	0	0	?
Cc1[nH]c2c(C)cccc2c1CCNC(=O)c1ccc2c(c1[N+](=O)[O-])C(=O)c1ccccc1C2=O	12µM	0	0	?
C=CCn1c(=NC(=O)c2ccco2)sc2cc(C(=O)OCC)ccc21	0	0	0	6.6µM
CCOc1cc2c3c(c1)C(C)CC(C)(C)N3C(=O)C2=O (stereo unspecified)	?	0	0	0.828µM
COc1ccc(CNC(=O)Cc2csc3nc(-c4ccc(C)cc4)cn23)cc1	-	0	-	-
COc1cc(S(=O)(=O)NCc2ccncc2)ccc1Br	0	0	0	0
Fc1ccc(C2c3cccn3CCN2C(=S)Nc2cccc(Br)c2)cc1 (stereo unspecified)	12µM	0	0	?
S=C(NCc1cccnc1)Nc1ccc(Cl)cc1	0	40µM	0	0
COC(=O)C1=C(C)N(Cc2ccccc2)C(=NCc2ccc(OC)cc2)N[C@H]1c1cccc(F)c1	?	0	0	?
Cc1cc(C(=O)N/N=C/c2cc(Br)cc(Br)c2OC(=O)c2cccc(F)c2)n[nH]1	12µM	0	0	?
CN1C2CCC1/C(=C\c1ccccc1)C(=O)/C2=C\c1ccccc1	1µM	0	0	?
COc1ccc(OCCSc2nnc(-c3ccoc3C)n2C)cc1	8.3µM	0	0	?
CCNc1cc(N2CCNCC2)ccc1[N+](=O)[O-]	0	-	0	0
COc1ccc(C(=O)OCCc2sc[n+](CC(=O)c3ccccc3)c2C)cc1	0	?	0	0
COc1cc2c(cc1OC)/C(=C/C(=O)c1ccc([N+](=O)[O-])c(C)c1)NCC2	9.28µM	0	0	5.22µM
O=C(CNS(=O)(=O)c1ccccc1)Nc1ccc2c(c1)OCO2	0	0	0	0
CCCCn1c(O)c(C(CC)=NCCN2CCOCC2)c(=O)[nH]c1=O	0	17.8µM	0	-
O=C(COc1ccc2c3c(c(=O)oc2c1)CCCC3)NCc1ccccn1	0	0	0	?
CC(C)Cn1nc(C(=O)Nc2cccc(S(=O)(=O)N3CCCC3)c2)c2ccccc2c1=O	11.7µM	0	0	9.28µM
